Only some compounds are listed: those with a hit (about 12% of all), similar ones and a draw of the others.
MARV entry inh – inhibitors of Marburg virus binding or cell entry; AID 540276; Marburg virus pseudotyped entry inhibition, cell reporter; 300,000 compounds, 1.8% hits; Potency, µM (highest dose often 37.8 µM), inactives show top-dose activity change, negative = inhibition, actives largely listed as inhibitors; calls by dose curve; tested in HEK293 cells; further: potency means the concentration at half of the fitted maximal effect; on the % scale 0 is the no-effect control and ±100 the full control effect
Shiga toxin inh – blocks Shiga toxin action in Vero cells. 290,000 compounds, 9.2% hits. Vero cells, Shiga toxin protein synthesis inhibition reporter. inhibition, % at 38.7 µM; in the data active means inhibition mostly above about 28%, no sharp cut-off; inactive means mostly below about 43%; further: 0% is about no effect
CHX counter – affects cycloheximide protein synthesis inhibition readout, counter-screen; cell reporter, cycloheximide protein synthesis inhibition counterscreen; 300,000 compounds, 12% hits; AID 2314; max response, %; in the data active means max response mostly above about 13%, no sharp cut-off; inactive means mostly below about 14%; further: read at 38.3 µM for the half of the compounds with a filed dose; 0% is about no effect
LASV entry inh – Lassa virus entry inhibition; Lassa virus pseudotype entry inhibition, cell reporter; Potency, µM (doses to about 37.9 µM), inactives show at the highest dose activity change, negative = inhibition, usual class: inhibitors; 300,000 compounds, 1.2% hits; calls by dose curve; tested in HEK293 cells; further: potency means the concentration at half of the fitted maximal effect; on the % scale 0 is the no-effect control and ±100 the full control effect; nearly all actives have a fitted effect of over 50% in size
* hit, by the source's call; ? = inconclusive; / = no result shown; [ ] = dose if it differs, or a comment.

SMILES | MARV entry inh | Shiga toxin inh | CHX counter | LASV entry inh
Cn1cccc1-c1nc2ccc(NC(=O)c3ccco3)cc2[nH]1 | ? | 56 | 44* | -10%
CCOC(=O)C1CCN(C2=NC(=O)/C(=C/c3ccccc3OC)S2)CC1 | / | 26 | 8 | /
O=C(CSc1ncn[nH]1)Nc1ccccc1-c1ccccc1 | 8% | 24 | -3 | ?
Cn1ccnc1SCc1cn2cc(Br)ccc2n1 | 6.3µM* | -7 | 22 | ?
O=C1NC2C(O)C(O)C(O)C(O)C2c2cc3c(c(O)c21)OCO3 (centres undefined) | ? | / | / | 0.14µM*
Cc1ccccc1NC(=O)Nc1ccc(C(F)(F)F)cc1 | 1%[46.1 µM] | 56* | 23* | -12%
O=C(NN1C(=O)NC2(CCCCC2)C1=O)c1ccc(-c2ccc([N+](=O)[O-])cc2)o1 | / | 11 | -1 | /
CCOC(=O)C(C)N1N=C(/C=C/c2ccc(C)cc2)CCC1=O (centres undefined) | 20% | 10 | 10 | -17%
CC(C)(C)NC(=O)NC(=O)COC(=O)Cc1c(Cl)cccc1Cl | ? | 19 | 2 | -11%[46.1 µM]
CC(C)(CO)NCC(O)Cn1cc(C=O)c2ccccc21 (centres undefined) | 2%[46.1 µM] | -12 | -3 | 14%
Cc1cc(C(=O)Nc2ccc3c(c2)CCC3)c2ccccc2n1 | 15%[46.1 µM] | 29 | 20 | 2%
CCCOc1ccc(-c2nc(OC)c3ccccc3n2)cc1 | ? | 112* | 35* | 5%
Cc1c(-c2nc(N)nc(Nc3ccc(F)cc3)n2)oc2ccccc12 | ? | 84* | 22* | -6%
Clc1ccc2oc(SCc3cccnc3)nc2c1 | / | 66* | 23* | /
O=c1c2ccccc2oc2cc(NCCCN3CCOCC3)ccc12 | / | 35* | 40* | /
CC(=O)c1cccc(NC(=O)c2cc(Cl)sc2Cl)c1 | 18% | 39* | 25* | 26%
O=[N+]([O-])c1ccc2c(c1)nc1n2CCCCC1 | ? | 22 | 15 | ?
O=C(CN1C(=O)/C(=C/c2cccc(Br)c2)SC1=S)NCCCN1CCOCC1 | -1% | 16 | 8 | -13%
O=C(Nc1ccccc1Cl)c1ccc(-c2ccccn2)s1 | ? | 64* | 49* | -8%
COc1ccc2oc(C(=O)Nc3nnc(C)s3)c(C)c2c1 | ? | / | / | 7.1µM*
CCCc1nnc(NC(=O)CCC(=O)NC2CCCC2)s1 | / | 17 | -5 | /
O=C(COC(=O)CNS(=O)(=O)c1cccc(Br)c1)Nc1ccccc1Sc1ccccc1 | ? | -7 | 1 | -1%
Cc1ccc(C(c2sc3nc(-c4ccco4)nn3c2O)N2CCN(Cc3ccccc3)CC2)cc1 (centres undefined) | / | / | / | -9%[46.1 µM]
COc1cc(CCC(N)c2cccc(O)c2)cc(OC)c1OC (centres undefined) | 10% | / | / | ?
C/C(=N\Nc1ccc(C(F)(F)F)cn1)c1ccncc1 | -49% | 101* | 24* | ?
SMILES | MARV entry inh | Shiga toxin inh | CHX counter | LASV entry inh
CCN1CCN(c2ccc(NC(=O)c3cccnc3)cc2Cl)CC1 | -5% | 16 | 11* | -4%
CC[C@H](C)[C@H](NC(=O)[C@H](N)Cc1ccc(O)cc1)C(=O)N[C@@H](CC(N)=O)C(=O)N[C@@H](CC(C)C)C(=O)N[C@H](C(=O)N[C@@H](C(=O)N[C@@H](CCCN=C(N)N)C(=O)N[C@@H](CCC(N)=O)C(=O)N[C@@H](CCCN=C(N)N)C(=O)N[C@H](Cc1ccc(O)cc1)C(N)=O)[C@@H](C)O)[C@@H](C)CC | / | -6 | -4 | /
Cc1noc(COc2ccccc2OC[C@H](O)CNC(C)(C)C)n1 | -8% | / | / | /
CCOC(=O)C1(CCOC)CCN(C(C)CCc2ccc(OC)cc2)CC1 (centres undefined) | / | -1 | -4 | /
O=C(Nc1ccc(CN2CCS(=O)(=O)CC2)cc1)c1ccc(C(F)(F)F)cc1 | ? | 17 | 2 | -29%
Cc1cccc(NC(=O)N2CCc3ccccc3C2)c1C | ? | 39* | 29* | 2%[46.1 µM]
COc1ccc(C2CC(=O)N(CC(=O)NCC3CCCO3)c3ccccc3S2)cc1 (centres undefined) | / | 72 | 34* | /
CC(=O)Nc1ccc(S(=O)(=O)Oc2ccccc2N2C(=O)C3C4CCC(C4)C3C2=O)cc1 (centres undefined) | 10µM* | -5 | 1 | 2.8µM*
Cc1csc(NC(=O)CSc2[nH]c(=O)ncc2C)n1 | 7% | / | / | 11%
CCN(CCO)C(=O)c1ccc2nc(Cc3cccc(Cl)c3)oc2c1 | -11%[46.1 µM] | 11 | 6 | ?
Brc1ccccc1/C=N/Nc1ccc2ccccc2n1 | 11µM* | 65* | 44* | ?
O=C(Cn1[nH]c(=O)c2ccccc2c1=O)N1CC=C(c2ccccc2)CC1 | -5% | -12 | -6 | 3%
Cc1c(NC(=O)c2cccs2)cccc1NC(=O)c1cccs1 | -27% | 2 | -2 | -13%

Bioassay records as filed in PubChem.
